Our source for the growth inhibition values is PubChem BioAssay (NCI).

Molecules are shown by their SMILES. This is part of a sample that, as a whole, favours compounds with a hit. Of some 79,000 tested, about 15% had one in any assay. Unmarked numbers belong to inactive results. Activity calls are given as the source filed them. No stated cut-off is given here; in the data, active means growth inhibition above about 70%; inactive means the rest.

Test [1] can be described thus: NCI Yeast Anticancer Drug Screen. Data for the rad50 strain (AID 155).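 Further: 0% = growth of vehicle-only cultures of the same strain.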 To be noted: S. cerevisiae rad50 strain growth inhibition; at 50.0 µM; hits give high values. The method, boiled down:
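Relative growth inhibition (compound vs vehicle) was measured in yeast with a defined repair-gene alteration.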

The nature of test [2]: NCI Yeast Anticancer Drug Screen. Data for the mec2-1 strain (AID 157). To be noted: S. cerevisiae mec2-1 strain, at 50.0 µM, hits give high values. The method, boiled down: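 Growth inhibition is read against vehicle-treated controls after compound exposure of the mec2-1 yeast strain, which is defective in DNA damage repair or cell cycle control.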
Test [3] is described as follows: NCI Yeast Anticancer Drug Screen. Data for the sgs1 mgt1 strain (AID 161).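 Further: 0% = growth of cultures given vehicle only.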 To be noted: S. cerevisiae sgs1 mgt1 strain, at 50.0 µM, hits give high values. The method, boiled down:
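This yeast growth screen uses a strain with defined DNA-repair lesions; compound-treated growth is compared with vehicle-treated growth.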

Test [4] can be described thus: NCI Yeast Anticancer Drug Screen. Data for the cln2 rad14 strain (AID 165).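 Further: 0% = growth equal to vehicle treated cultures.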 To be noted: S. cerevisiae cln2 rad14 strain, at 50.0 µM, hits give high values. The method, boiled down: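 Growth inhibition, relative to vehicle-treated controls, is the read-out. The test organism is a yeast strain with defined genetic alterations, cln2 rad14.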
A short description of test [5]: NCI Yeast Anticancer Drug Screen. Data for the bub3 strain (AID 167). To be noted: S. cerevisiae bub3 mutant strain, at 50.0 µM, hits give high values. The method, boiled down:
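Screening used yeast with an engineered genetic alteration affecting cell cycle control. Compound-exposed cultures were compared with vehicle cultures, and reduced growth was taken as inhibition.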

Test [6] can be described thus: NCI Yeast Anticancer Drug Screen. Data for the mlh1 rad18 strain (AID 175). The conditions noted are these: S. cerevisiae mlh1 rad18 strain growth inhibition; at 50.0 µM; hits give high values. The method, boiled down: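 Cells of a genetically altered yeast strain, deficient in DNA damage repair, were treated with compound. Their growth was then compared with that of vehicle-treated cultures to give inhibition.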

With `C=C(Br)CN1CCC2(c3ccccc3)C(=O)C([Se]c3ccccc3)CCC12` (stereo unspecified), the growth inhibition was -5.45% in test [1]; 8.15% in test [2]; 8.9% in test [3]; -7.25% in test [4]; -1.35% in test [5]; -0.95% in test [6].

For `COC(=O)c1cnccn1`, the growth inhibition was -3.3% in test [1]; -1.35% in test [2]; -3.85% in test [3]; -27.4% in test [4]; 0.75% in test [5]; -6.3% in test [6].

For `O=c1[nH]c(Nc2ccc(Cl)c(C(F)(F)F)c2)nc2nc[nH]c12`, the growth inhibition in test [1] was 17.7%; in test [2] it was 7.55%; in test [3], -9.5%; in test [4] it was 9.9%; in test [5], 8.45%; in test [6], 23.1%.

With `COc1ccc2c(c1)OC[C@@H]1c3cc(NS(=O)(=O)c4ccccc4)cc(OC)c3O[C@H]21`, the growth inhibition in test [1] is 10.9%; in test [2], 32.5%; in test [3] it was 47.8%; in test [4], 30.3%; in test [5] it was 58.8%; in test [6], 52.6%.

As for `O=C(/C=C(\Br)c1ccccc1)c1ccccc1`, the growth inhibition was 99.3% (active) in test [1]; 99.5% (active) in test [2]; 99.8% (active) in test [3]; 99.2% (active) in test [4]; 98.9% (active) in test [5]; 99.3% (active) in test [6].

Take `CNC(=O)OCCCCCCCCCCOC(=O)NC`: the growth inhibition in test [1] is 2.8%; in test [2], -0.1%; in test [3] it was 6.2%; in test [4], -23.7%; in test [5] it was -17.9%; in test [6], 4.65%.

As for `O=c1[nH]c2cc3[nH]c(=O)c(=O)[nH]c3cc2[nH]c1=O`, the growth inhibition in test [1] is -21.8%; in test [2] it was -16.6%; in test [3] it was -6.7%; in test [4], 8.85%; in test [5], -5.7%; in test [6], -17.2%.

Consider `O=Cc1cc2ccccc2c2ccccc12`, for which the growth inhibition is -23.2% in test [1]; -24% in test [2]; 5.45% in test [3]; -16.8% in test [4]; 0.2% in test [5]; -4.9% in test [6].

Take `CC(C)CNc1ncnc2[nH]ncc12`: the growth inhibition in test [1] is -1.75%; in test [2] it was -6.2%; in test [3], -3.55%; in test [4], -3.35%; in test [5] it was 1.2%; in test [6], -6.2%.

As to `CCOC(=O)C(C(=O)OCC)C(C(=O)OCC)(C(=O)OCC)C(C(=O)OCC)C(=O)OCC`, the growth inhibition in test [1] was -15.2%; in test [2] it was -9.15%; in test [3], 1.85%; in test [4] it was -3.55%; in test [5], -3.65%; in test [6] it was -19.9%.

As for `O=c1[nH]c(Br)nc2c(Br)c[nH]c12`, the growth inhibition in test [1] is -17.1%; in test [2], -0.15%; in test [3], -18.4%; in test [4] it was -12.8%; in test [5], -22.2%; in test [6], -18.9%.

Regarding `O=C(OCC(Cl)(Cl)Cl)N1[C@@H]2C=C[C@@H](N1C(=O)OCC(Cl)(Cl)Cl)[C@@]13CCCCC21O3` (stereo partly specified), the growth inhibition in test [1] was -55.7%; in test [2], 5.15%; in test [3] it was 0.45%; in test [4], 1.8%; in test [5], -4.95%; in test [6], 1.65%.

Turning to `C/C(=N\NC(N)=S)c1ccc(C)cc1C`, the growth inhibition in test [1] is 45.4%; in test [2], -3.75%; in test [3] it was 57%; in test [4], 25.9%; in test [5], 7.55%; in test [6] it was 59.5%.

Regarding `Cc1ccncc1C#N`, the growth inhibition in test [1] is 5%; in test [2] it was -2.25%; in test [3], -0.9%; in test [4], 6.55%; in test [5], 0.3%; in test [6], 3.95%.

For `c1ccc2c(c1)ccc1cc3c(ccc4ccccc43)cc12`, the growth inhibition in test [1] was 15.3%; in test [2], -11.3%; in test [3], 7.9%; in test [4], 13.2%; in test [5] it was 34.6%; in test [6], 12.4%.

As for `CC(C)(C)NC(=S)NC1CC2CC1C1Cc3ccccc3C21` (stereo unspecified), the growth inhibition was 20.6% in test [1]; -1.45% in test [2]; 22.9% in test [3]; -37.5% in test [4]; 5.8% in test [5]; 1.9% in test [6].

`CCOC(=O)C(=O)/C(=C/N1CCNC1=S)C(=O)OCC`: the growth inhibition in test [1] was -28.6%; in test [2], -9.05%; in test [3], -26.8%; in test [4], 32.4%; in test [5], -4.35%; in test [6], -25.9%.

With `O=C(Nc1nc2ccc([N+](=O)[O-])cc2s1)C(=O)C(C(=O)c1ccncc1)C1OC(=O)c2ccccc21` (stereo unspecified), the growth inhibition in test [1] was 24.1%; in test [2], 9.25%; in test [3], -19.5%; in test [4], 39.2%; in test [5], 49.8%; in test [6], 27.3%.

In the case of `CC12CCC=CC1=CC(=O)CC2` (stereo unspecified), the growth inhibition in test [1] was 1.35%; in test [2] it was 16.5%; in test [3] it was 1.05%; in test [4], 4.65%; in test [5] it was -6.8%; in test [6], 32.9%.

With `CC(=O)/C(=C/N1CCNC1=S)C(=O)Nc1ccc([N+](=O)[O-])cc1`, the growth inhibition in test [1] was -0.1%; in test [2], -4.5%; in test [3] it was -28.1%; in test [4] it was -33%; in test [5], -12.9%; in test [6], 5.6%.

On to `O=C1CSC(=S)N1.[Cu+2]`, for which the growth inhibition in test [1] was -7.9%; in test [2], -9.5%; in test [3], 7.7%; in test [4], -7.65%; in test [5], -4.5%; in test [6] it was 4.3%.
